# Results as given in PubChem BioAssay (NCI).
# Compounds without any hit were thinned out: in the full panel of roughly 79,000, 15% have a hit. Unmarked numbers belong to inactive results. Activity calls are given as the source filed them. No stated cut-off is given here; in the data, active means growth inhibition above about 70%; inactive means the rest.
# How the values were obtained:
# [1] = NCI Yeast Anticancer Drug Screen. Data for the rad50 strain (AID 155);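 further: 0% = growth of vehicle-only cultures of the same strain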; details: S. cerevisiae rad50 strain growth inhibition, active compounds read high
# Outline: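 Relative growth inhibition (compound vs vehicle) was measured in yeast with a defined repair-gene alteration.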
# [2] = NCI Yeast Anticancer Drug Screen. Data for the mec2-1 strain (AID 157); details: S. cerevisiae mec2-1 strain, active compounds read high
# Outline: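 Compounds were applied to mec2-1 yeast cells. Their growth was then compared with that of vehicle-treated cultures to give growth inhibition.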
# [3] = NCI Yeast Anticancer Drug Screen. Data for the sgs1 mgt1 strain (AID 161);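 further: 0% = growth of cultures given vehicle only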; details: S. cerevisiae sgs1 mgt1 strain, active compounds read high
# Outline: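 Compounds are added to genetically altered yeast, and growth is compared with cultures given vehicle alone to give percent inhibition.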
# [4] = NCI Yeast Anticancer Drug Screen. Data for the cln2 rad14 strain (AID 165);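 further: 0% = growth equal to vehicle treated cultures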; details: S. cerevisiae cln2 rad14 strain, active compounds read high
# Outline: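 Strain: cln2 rad14 yeast, altered in cell cycle control and DNA damage repair. Read-out: growth inhibition vs vehicle.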
# [5] = NCI Yeast Anticancer Drug Screen. Data for the mlh1 rad18 strain (AID 175); details: S. cerevisiae mlh1 rad18 strain growth inhibition, active compounds read high
# Outline: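 A repair-deficient yeast strain is exposed to test compound, and growth is scored relative to vehicle-treated controls.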
# [6] = NCI Yeast Anticancer Drug Screen. Data for the bub3 strain (AID 167); details: S. cerevisiae bub3 mutant strain, active compounds read high
# Outline: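 Screening used yeast with an engineered genetic alteration affecting cell cycle control. Compound-exposed cultures were compared with vehicle cultures, and reduced growth was taken as inhibition.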
# [7] = at 5.0 µM (retest, dose inferred, filed as 0.5)
# [8] = at 50.0 µM (retest, dose inferred, filed as 5.0)
Compound,"growth inhibition [1, 7]","growth inhibition [1, 8]",growth inhibition ([1]; at 50.0 µM),"growth inhibition [2, 7]","growth inhibition [2, 8]",growth inhibition ([2]; at 50.0 µM),"growth inhibition [3, 7]","growth inhibition [3, 8]",growth inhibition ([3]; at 50.0 µM),"growth inhibition [4, 7]","growth inhibition [4, 8]",growth inhibition ([4]; at 50.0 µM),"growth inhibition [5, 7]","growth inhibition [5, 8]",growth inhibition ([5]; at 50.0 µM),"growth inhibition [6, 7]","growth inhibition [6, 8]",growth inhibition ([6]; at 50.0 µM)
CCN(CC)CCCCCCNc1cc(C)cc2cccnc12,7%,59%,65.9%,7%,61%,19.9%,20%,81% (active),74% (active),9%,52%,72.8% (active),10%,74% (active),59.6%,,,
CCN(CC)CCCCCCNc1cc(C)cc2ccc(C)nc12,8%,59%,65.8%,0%,22%,45.7%,11%,58%,39.1%,0%,36%,8.2%,21%,40%,47.5%,,,
COc1ccc(/C(Cl)=C(\C=O)c2ccc(Cl)cc2)cc1OC,6%,61%,4.15%,-8%,35%,13.4%,-17%,56%,21.6%,,,,-5%,68%,24.1%,4%,70% (active),13.6%
c1ccc2c(c1)Cc1c-2nc2ccccc2c1N1CCOCC1,87% (active),98% (active),97% (active),17%,99% (active),91% (active),6%,98% (active),82.3% (active),,,,25%,98% (active),89.7% (active),54%,98% (active),67.5%
CCCCCCCCCCCCCCCCCC(=O)Nc1ccn(C2OC(CO)C(O)C2O)c(=O)n1 (stereo not given),19%,4%,75.2% (active),9%,15%,83.6% (active),,,,40%,45%,80.2% (active),15%,4%,82.8% (active),48%,43%,82.3% (active)
CCCCCCCCCCCCCCCC1C(N)C(=O)N(C)N1C (stereo not given),-33%,96% (active),89.7% (active),-25%,97% (active),91.2% (active),,,,-30%,94% (active),88% (active),-43%,95% (active),90.4% (active),-51%,95% (active),89.5% (active)
CCOC(=O)Cc1nc2ccccc2s1,3%,100% (active),99.2% (active),2%,100% (active),99.6% (active),6%,99% (active),99.5% (active),,,,2%,99% (active),99.3% (active),9%,99% (active),98.8% (active)
O=[N+]([O-])c1ccc(C(Cl)Cc2ccc(Cl)cc2)cc1 (stereo not given),10%,66%,90.2% (active),7%,64%,82.5% (active),22%,91% (active),93.7% (active),,,,-18%,71% (active),89.1% (active),20%,82% (active),94.3% (active)
Cc1ccc(S(=O)(=O)S/C(=N\c2ccccn2)Nc2ccccn2)cc1,75% (active),21%,38.9%,72% (active),32%,39.9%,,,,14%,16%,3%,85% (active),29%,52.1%,95% (active),11%,14%
Cc1[nH]nc(C(F)(F)F)c1N=NN1CCC(C(N)=O)CC1,49%,99% (active),99.5% (active),77% (active),100% (active),99.5% (active),83% (active),99% (active),99.5% (active),,,,75% (active),99% (active),99.5% (active),27%,99% (active),99.5% (active)
